Assay results as given in PubChem BioAssay (NCI).
Compounds without any hit were thinned out: in the full panel of roughly 83,000, 20% have a hit.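 Single-dose data. Exposure time 48 hours. Values below 10 considered active.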 Unmarked numbers belong to inactive results. Activity calls are given as the source filed them.

What was measured:
Test in all cases: NCI-60 one-dose screen, 48 h (100 = growth as untreated, 0 = no growth, -100 = all killed)
Conditions in all cases: 10 µM
EKVX NSCLC = system: EKVX NSCLC
SN12C renal = system: SN12C renal
UO-31 renal = system: UO-31 renal
TK-10 renal = system: TK-10 renal
ACHN renal = system: ACHN renal
CAKI-1 renal = system: CAKI-1 renal
CCRF-CEM leukemia = system: CCRF-CEM leukemia
MOLT-4 leukemia = system: MOLT-4 leukemia
SR leukemia = system: SR leukemia
A498 renal = system: A498 renal

Compound | growth (EKVX NSCLC) | growth (SN12C renal) | growth (UO-31 renal) | growth (TK-10 renal) | growth (ACHN renal) | growth (CAKI-1 renal) | growth (CCRF-CEM leukemia) | growth (MOLT-4 leukemia) | growth (SR leukemia) | growth (A498 renal)
O=C(Nc1nc(-c2ccccc2Cl)cs1)c1cc(-c2ccc(Cl)cc2)nc2ccc(Cl)cc12 | 73.9% | 30.3% | 28.4% | 98.4% | 36.9% | 81.7% | 28.4% | 18.4% | 12.9% | –
Cc1cc(N(CCCNc2ccnc3cc(Cl)ccc23)Cc2cccs2)nc(Cl)n1 | 48% | 58.4% | 27.8% | 50.4% | 56.7% | – | 42% | 11.2% | 0.473% (active) | 28.5%
O=C(CC(c1ccccc1)N1CCOCC1)c1ccccc1 (configuration not stated) | 89.3% | 88.5% | 75.7% | 99.7% | 103% | 98.8% | 79.6% | 82.3% | -32.7% (active) | –
O=C1c2ccc3c4c(ccc(c24)C(=O)N1CCNCc1ccccc1)C(=O)N(CCNCc1ccccc1)C3=O | -65.6% (active) | -47.3% (active) | -59% (active) | 63.4% | 85.4% | -56.2% (active) | -6.55% (active) | -9.12% (active) | -8.22% (active) | –
COc1cc(/C(=C2/O[C@@H]([C@H]3COC(C)(C)O3)[C@H]3OC(C)(C)O[C@@H]23)c2ccc3ccccc3c2)cc(OC)c1OC | 53.7% | 24.8% | 46.8% | 22.7% | 0.857% (active) | 38.7% | 82.2% | 62.4% | 51.4% | –
O=C(CSSCC(=O)c1ccc(Cl)cc1)c1ccc(Cl)cc1 | 91.4% | 79.1% | 86.4% | 41.3% | 82.1% | 96.5% | 15.3% | 13.9% | 18.7% | –
COc1ccc(OC)c2c1C(=O)CC2C (configuration not stated) | 98.7% | 99.3% | 83.7% | 118% | 113% | 97.6% | – | 112% | 113% | –
CCOC(=O)C1CCc2c(ccc3ccccc23)N1CCC#N (configuration not stated) | 92.8% | 98.7% | 74.9% | 116% | 115% | 80.2% | 89.2% | 77.9% | 63% | –
Cc1cn(C2CCCCO2)c(=O)nc1NO (configuration not stated) | 92.9% | 103% | 101% | 103% | 110% | 108% | 102% | 99.1% | 116% | –
CN(C)c1ccc(Cc2ccc(N(C)C)cc2Cl)c(Cl)c1 | 103% | 99.2% | 67.6% | 88.9% | 98.4% | 99.1% | 91.6% | 46% | 88.9% | –
COc1ccc(-c2csc(NC(=O)CSc3nc(C)c(-c4ccccc4)n3Nc3ccccc3)n2)cc1 | 38.3% | 42.1% | 4.89% (active) | 86.1% | 59% | 20% | 28.3% | 31.1% | 40.7% | –
CCCCCCNC(=O)Oc1ccc(/C(=C(/CC)Cc2ccccc2)c2ccc(OCCN3CCCCC3)cc2)cc1 | 85.1% | 80.7% | 60.4% | 93.7% | 100% | 96.9% | 66.7% | 55.2% | 0.769% (active) | –
O=C(Cc1csc2nc(-c3ccc(Cl)cc3)cn12)N/N=C/c1ccccc1O | 32.2% | 61% | 27.2% | 57.1% | 26.4% | 34.5% | 20.2% | 10.5% | -11.5% (active) | –
CCCCC(CCCCCC(CCCC)NCc1ccc2c(c1)OCO2)NCc1ccc2c(c1)OCO2 (configuration not stated) | -75.2% (active) | -92.6% (active) | -100% (active) | -88% (active) | -100% (active) | -87.9% (active) | -32.8% (active) | -66.7% (active) | -64.8% (active) | –
CC(C)(C)c1ccc(N2CSC(=S)N(c3ccc(C(C)(C)C)cc3)C2)cc1 | 84.1% | 99.6% | 79.4% | 111% | 89% | – | 88.5% | 100% | 112% | 107%
N#CC1=C(Nc2ccccc2Cl)SC(c2ccccc2O)NC1=O (configuration not stated) | 108% | 102% | 84.5% | 134% | 97.7% | – | 99.9% | 104% | 123% | 95.2%
CC[C@H](C)C(=O)O[C@H]1CCC=C2C=C[C@H](C)C(CCC3C[C@@H](O)CC(=O)O3)[C@H]21 (some centres not stated) | 65.6% | 32.4% | 70.1% | 97.2% | – | -1.64% (active) | 82.3% | 91.9% | 15.5% | -33.8% (active)
OCC1OC(n2cnc3c(N/N=C\c4ccccn4)ncnc32)C(O)C1O (configuration not stated) | 7.34% (active) | 18.9% | -23.5% (active) | 42.1% | 11.8% | – | 16.8% | 21% | 20.3% | –
CN1CCC(CNc2cc(C3(C(=O)Nc4cc(C(=O)Nc5ccc(Cl)c(C(F)(F)F)c5)ccc4F)CC3)ncn2)CC1 | 46.7% | 78.8% | 7.95% (active) | 84.5% | 20.1% | – | -23.9% (active) | -37.5% (active) | -26.7% (active) | 96%
Cc1ccc(C(=O)Nc2cccc(F)c2)cc1NC(=O)C1(c2ncnc3[nH]ccc23)CC1 | 91.8% | 91.2% | 51.6% | 132% | 98.8% | – | 87.9% | 72.7% | 87.9% | 105%
Nc1nc(Nc2ccccc2)n[nH]1 | 95.8% | 101% | 82.3% | 101% | 89.7% | – | 97.7% | 106% | 102% | 108%
O=C(Nc1ccc(Cl)c([N+](=O)[O-])c1)Nc1nc2ccccc2s1 | 76.3% | 65.1% | 83.8% | 112% | 81.8% | – | 49.2% | 79.7% | 113% | 85.7%
CCOC(=O)C(=Cc1ccc(Br)cc1)C(=O)OCC | 50.5% | -21% (active) | -85.7% (active) | 8.18% (active) | -81% (active) | – | -29.1% (active) | -8.75% (active) | -42% (active) | -12.6% (active)
Cc1ccc(NC(=O)Nc2c(Cl)cccc2Cl)cn1 | 58.8% | 105% | 72.1% | 128% | 95.5% | – | 69.5% | 86.9% | 59.1% | 106%
Cc1ccc(NC(=O)Nc2nc3ccccc3s2)cc1NC(=O)Nc1nc2ccccc2s1 | 99.1% | 86.9% | 66.8% | 111% | 83.7% | – | 74.2% | 82.4% | 55.5% | 93%
COc1ccc(-c2cc(-c3ccc(N(C)C)cc3)c(C#N)c(N3CCCC3)n2)cc1 | 73.1% | 89.2% | 81.7% | 85.4% | 98.5% | – | 79.5% | 81.2% | 40.8% | 106%
ClCC#CCSc1ncnc2c1ncn2CC#CCCl | 10.5% | 20.2% | 2.36% (active) | 71.1% | 11.7% | – | 14.9% | 15.4% | 14.6% | –
COc1cc(C(=O)N2CCN(c3ccccc3OC)CC2)c(N)cc1OCCCN1CCN(c2ccccc2OC)CC1 | 83.2% | 98.6% | 62.4% | 113% | 88.8% | – | – | 53.8% | 67.7% | 117%
CC12O[C@H](C[C@@H](O)[C@H]1O)n1c3ccccc3c3c4c(c5c6ccccc6n2c5c31)C(=O)N(CCCN)C4=O | 54.9% | 36.2% | 57.6% | 38.8% | 79.4% | – | 11.2% | -3.13% (active) | 0.745% (active) | 42.3%
